# Compounds with a hit are over-represented: about 11% of the library has one in this group of screens.
# IMPase inh: qHTS Assay for Identifying the Cell-Membrane Permeable IMPase Inhibitors | 120,000 tested, under 10 active | CHO-M1 cells, IP1 accumulation, HTRF TR-FRET ratio | AID 901, 2007 | inhibition (IP1 accumulation), % at 46.1 µM | Inositol monophosphatase 1 (Rattus norvegicus), P97697; active means well fitted curve in the direction sought with a large enough effect in the signal ratio, not every such curve was filed as active; inconclusive means small, poorly fitted or top-dose-only effect, or a change in a side signal; inactive means no such curve, though single readings can be large or run the other way; the % refers to the signal ratio;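 further: cells stimulated with carbachol in lithium chloride buffer; plate controls were DMSO basal wells for no effect and reference inhibitor wells for full effect; higher means more IMPase inhibition seen as more IP1 and lower FRET ratio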
# Target sequence (P97697 whole entry, looked up): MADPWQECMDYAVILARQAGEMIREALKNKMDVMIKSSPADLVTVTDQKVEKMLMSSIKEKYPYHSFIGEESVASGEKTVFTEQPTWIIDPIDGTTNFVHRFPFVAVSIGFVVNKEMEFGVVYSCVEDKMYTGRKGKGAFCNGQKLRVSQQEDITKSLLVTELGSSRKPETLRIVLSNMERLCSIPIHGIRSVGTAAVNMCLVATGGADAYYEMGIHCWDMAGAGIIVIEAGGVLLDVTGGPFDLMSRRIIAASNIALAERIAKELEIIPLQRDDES
#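 Measured: the HTRF emission ratio (665/620 nm) plus the 620 nm donor channel, each fitted to the Hill equation to give AC50. Cells were CHO-M1 given compounds up to 46 uM and a 30 min carbachol stimulation at 37C.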
# IMPase Li cell: qHTS Assay for Identifying the Cell-Membrane Permeable IMPase Inhibitors: Potentiation with Lithium; 210,000 tested, 0.35% active; AID 1457, 2008; CHO-M1 cells, IP1 TR-FRET (IP-One), carbachol + lithium; Potency, µM (top dose mostly 59.4 µM), without a hit: at the top dose activity, negative = IMPase inhibition, most hits filed as inhibitors; active means well fitted curve in the direction sought with a large enough effect; inconclusive means small, poorly fitted or top-dose-only effect, or another doubt; inactive means no such curve, though single readings can be large; an effect the other way counts as inactive or inconclusive;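 further: IP1 builds up when IMPase is blocked and the TR-FRET signal falls; potency means the concentration at half of the fitted maximal effect; plate controls were basal vehicle for no effect and high inhibitor control for full effect; nearly all actives have a fitted effect of over 50% in size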
#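 Lithium-sensitised IP1 accumulation assay; M1-expressing CHO cells treated 30 min at 37C with compound. Competitive antibody detection by time-resolved FRET followed a 10 min room-temperature lysis step.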
# PNC assembly inh: High Content Assay for Compounds that inhibit the Assembly of the Perinucleolar Compartment; PC3M PTB-GFP, PNC prevalence imaging, 16 h; active compounds read low; activity change (PNC), negative = inhibition, % at 10 µM; 140,000 tested, 3.1% active;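 active means readout at or below -70, meaning at least 70% loss of cells showing the perinucleolar compartment, a nuclear body marking cancer cells; inconclusive means readout between -30 and a set limit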;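 further: plate controls were DMSO wells for no effect and camptothecin positive control wells for full effect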
#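 Compounds are pinned in duplicate onto adhered PC3M cells stably expressing GFP-tagged PTB and incubated 16 h at 37 C. Cells are then fixed, nuclei stained with Hoechst, and PNC-positive cells counted.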
# ALDH1A1 block: qHTS Assay for Inhibitors of Aldehyde Dehydrogenase 1 (ALDH1A1); Aldehyde dehydrogenase 1A1 (Homo sapiens), P00352; Purified ALDH1A1, NADH fluorescence, propionaldehyde substrate; Potency, µM (highest dose often 75.3 µM), for the others: top-dose activity, negative = inhibition, usual class: inhibitors; 220,000 tested, 7.3% active; AID 1030, 2008;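 further: potency means the concentration at half of the fitted maximal effect; plate controls were no enzyme wells and a reference inhibitor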
# ALOX12 inhib: qHTS Assay for Inhibitors of 12-hLO (12-human lipoxygenase); Polyunsaturated fatty acid lipoxygenase ALOX12 (Homo sapiens), P18054; Potency, µM (series often up to 57.1 µM), without a hit: at the top dose activity change, negative = inhibition, hits mostly inhibitors; 150,000 tested, 0.12% active; purified 12-hLO, xylenol orange hydroperoxide absorbance; active means well fitted curve in the direction sought with a large enough effect; inconclusive means small, poorly fitted or top-dose-only effect, or another doubt; inactive means no such curve, though single readings can be large; an effect the other way counts as inactive or inconclusive; further: potency means the concentration at half of the fitted maximal effect; nearly all actives have a fitted effect of over 55% in size
#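 Hydroperoxide formation by human 12-lipoxygenase from 40 uM arachidonic acid was followed colorimetrically via ferric-xylenol orange complex, using the 573/405 nm absorbance ratio. Enzyme concentration was 150 nM, with 30 min reaction at room temperature.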
# HPGD block: qHTS Assay for Inhibitors of HPGD (15-Hydroxyprostaglandin Dehydrogenase); 150,000 tested, 4.3% active; purified HPGD, NADH fluorescence kinetic, PGE2 substrate; Potency, µM, inactives show top-dose activity change, negative = inhibition, hits mostly inhibitors; 15-hydroxyprostaglandin dehydrogenase [NAD(+)] (Homo sapiens), P15428; further: potency means the concentration at half of the fitted maximal effect
# Target sequence (P15428 whole entry, looked up): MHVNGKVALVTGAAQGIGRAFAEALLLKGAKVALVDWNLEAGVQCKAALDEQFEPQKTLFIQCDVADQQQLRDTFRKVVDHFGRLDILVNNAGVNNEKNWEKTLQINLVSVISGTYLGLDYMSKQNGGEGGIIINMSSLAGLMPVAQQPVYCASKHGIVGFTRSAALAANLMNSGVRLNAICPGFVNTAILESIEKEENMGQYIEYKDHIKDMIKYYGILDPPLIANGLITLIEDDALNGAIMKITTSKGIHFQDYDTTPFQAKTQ
#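 20 nM HPGD preincubated 15 min at room temperature with compound in 50 mM Tris-HCl pH 8, 0.01% Tween 20. Started with 1 mM NAD+ and 30 uM prostaglandin E2; NADH fluorescence (360/450 nm) read 5 times over 30-s intervals, last minus first.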
# Active calls of the source: *; ? = inconclusive; . = not tested or not shown; [ ] = another dose, or the depositor's remark. Unless noted, the call rests on the fitted dose curve; in most records, active means well fitted inhibition curve with a large enough effect (not every such curve was filed as active); inconclusive means small, poorly fitted or top-dose-only effect, or another doubt; inactive means no such curve, though single readings can be large or run the other way. Unless noted, on the % scale 0 is the no-effect control and ±100 the full control effect.
SMILES,IMPase inh,IMPase Li cell,PNC assembly inh,ALDH1A1 block,ALOX12 inhib,HPGD block
Cc1c(-c2nc(N)nc(C3CC3)c2C)nc(N)nc1C1CC1,.,11%,.,-2%[13.5 µM],-2%[11.4 µM],-5%
O=C(Nc1ccc(C(=O)Nc2ccc(C(=O)Nc3ccc(S(=O)(=O)O)c4cc(S(=O)(=O)O)cc(S(=O)(=O)O)c34)cc2)cc1)Nc1ccc(C(=O)Nc2ccc(C(=O)Nc3ccc(S(=O)(=O)O)c4cc(S(=O)(=O)O)cc(S(=O)(=O)O)c34)cc2)cc1,0,15%,.,?,9%,-21%
CN(C(=O)Cc1ccccc1)n1cnnc1,-4[0.0738 µM],2%,?,-1%,2%,-6%
CCOc1ccccc1NC(=O)C(OC(=O)c1ccc(CC)cc1)c1ccccc1 (stereo not drawn),.,10%,-12,?,-1%,-4%
CCc1ccccc1N(CC)C(=O)CCc1nc(-c2ccc(C)cc2)no1,9,-10%[38.3 µM],-24,1%,-11%,25µM*
COc1ccccc1N1CCN(c2nc3ccc(C)cc3nc2-n2nc(C)cc2C)CC1,0,.,.,.,.,.
N[C@@H](CNO)C(=O)O,.,-3%,.,10%[13.5 µM],1%[11.4 µM],-11%
Cc1ccc(S(=O)(=O)N2CCN(C(=O)CN3CCc4ccccc4C3)CC2)cc1,-1,15%[38.3 µM],38,14µM*,-15%,-6%
C[C@@]12CC(=O)C3=C(CCCC3=O)N1CCc1ccccc12,.,6%,.,-6%,.,-2%
COc1ccccc1NC(=O)COC(=O)c1ccccc1OCC(=O)Nc1ccc(SC(F)F)cc1,.,5%,15,10%,-1%,-25%
COc1ccc(S(=O)(=O)N(CCO)c2ccccc2CN(C)C/C=C/c2ccc(Cl)cc2)cc1,.,27%,.,0%,.,.
Cc1nn(-c2ccc(F)cc2)c2sc(C(=O)N3CCCCCC3)cc12,-3,40%[38.3 µM],10,35µM*,-6%,16µM*
COc1ccc(C(=O)N2CCC3(CC2)CN(CC(C)C)C3)cc1,.,3%,.,0%,1%,-13%
Cc1cc(C)c(S(=O)(=O)/N=C2\C=CC(=O)C(Cl)=C2)c(C)c1,5,21%[38.3 µM],-14,?,?,20µM*
NC(=S)Nc1cccc2cc3ccccc3cc12,14,30%[38.3 µM],-1,?,-20%,-17%
COc1ccc(NC(=S)Nc2ccc(OC(F)F)cc2)cn1,.,4%,.,1%,.,.
CC(C)(C)c1ccc(S(=O)(=O)Nc2cccc(C3OCCCO3)c2)cc1,.,5%,3,25µM*,-4%,-5%
O=C(c1cc2cc(Br)ccc2oc1=O)N1CCCC1,4,17%[38.3 µM],-27,-5%,-9%,20µM*
CN1CCN(Cc2c(O)ccc3cc(Br)ccc23)CC1,.,-1%,.,25µM*,.,.
CCOC(=O)c1ccccc1NC(=S)N1CCN(C2CCCCC2)CC1,.,2%,.,2%,.,.
Cn1c2c(c(=O)n(C)c1=O)C(c1cccc(O)c1)CC(=O)N2 (stereo not drawn),-12,.,.,.,.,.
COc1ccccc1NC(=S)N(Cc1ccco1)Cc1cc2cccc(C)c2[nH]c1=O,.,5%,24,-16%,-3%,-9%
CCCc1cc(=O)oc2cc(C)cc(OC(=O)c3ccco3)c12,-9,12%[38.3 µM],?,2.2µM*,-5%,3%
CO/N=C(\C)CCN1CCc2nc(-c3ccccc3)c(-c3ccccc3)cc2C1,.,.,.,13%[13.5 µM],.,.
CCN1C(=O)[C@H]2[C@H]3[C@H](O)[C@H](O)C/C(=N/O[C@@H](C)c4cc(-c5c(C)cc(C)cc5C)no4)[C@@H]3CC[C@@H]2C1=O,.,.,.,3%[13.5 µM],.,.
SMILES,IMPase inh,IMPase Li cell,PNC assembly inh,ALDH1A1 block,ALOX12 inhib,HPGD block
Cc1ccc(-n2ncc(C(=O)Nc3cc(Cl)ccc3C)c2C2CCNCC2)cc1C,.,-1%,.,7%,.,.
CC(=O)/C(=N/Nc1cccc(Cl)c1)N1CCOCC1,9,34%[38.3 µM],?,13µM*,-5%,-27%
O=C(c1ccco1)N1CCN(S(=O)(=O)Cc2ccccc2Cl)CC1,.,0%,.,10µM*,.,.
CC(C)NC(=O)c1ccc(C2SCC(=O)N2Cc2ccccc2)cc1 (stereo not drawn),6,2%,138,-4%,2%,3.2µM*
O=C(Nc1c2c(nc3ccccc13)CCCC2)c1ccccc1F,-3,6%,-119*,-2%,1%,-4%
CCN(CC)C(=O)CSc1nc2c(sc(=S)n2-c2ccccc2)c(=O)n1Cc1ccco1,12,10%[38.3 µM],45,10µM*,-4%,32µM*
CCCCCC/C=C1\CC(C(=O)OCC)Oc2ccccc21 (stereo not drawn) (tested in a mixture with another compound),.,12%,.,4%,-4%[0.00818 µM],-12%
CCCCOc1ccc(/C(O)=C2/C(=O)C(=O)N(Cc3cccnc3)C2c2ccncc2)c(C)c1 (stereo not drawn),.,10µM*,-11,?,2%,-23%
COCC(=O)N1CCCc2ccccc21,14,17%[38.3 µM],17,-3%,-26%,-6%
N/C(CN1CCCC1=O)=N\O,13,-7%[38.3 µM],29,8%,3%,-8%
CC1(C)Oc2ccccc2OC1(O)c1ccc2ccccc2n1 (stereo not drawn),.,9%,-113*,13%,-1%,-3%
CCCCCCC(=O)OCC(=O)c1ccc2c(c1)NC(=O)CO2,.,0%,.,3.5µM*,.,.
O=C(CN(CCc1ccccc1)C(=O)Cn1nnc(-c2cccs2)n1)NCc1ccco1,-5,9%[38.3 µM],36,13µM*,2%,-20%
CS(=O)(=O)N(Cc1ccco1)CC(O)Cn1cc(C=O)c2ccccc21 (stereo not drawn),-10,16%[38.3 µM],-88*,1.3µM*,13%,-25%
COc1ccc(NC(=O)C(NC(=O)c2ccc(=O)[nH]c2)c2ccc(OC)cc2)cc1 (stereo not drawn),-1,3%,-109*,16%,-3%,-8%
CCC(=O)N1CCc2cc(S(=O)(=O)Nc3cc(C)ccc3OC)ccc21,-5,.,.,.,.,.
Cn1c(Sc2ccc(-c3cccnc3)n2C)ccc1-c1cccnc1,.,-3%,.,-6%[13.5 µM],-2%[11.4 µM],-5%
